Eight compounds from PubChem BioAssay (Tox21) can be followed below.

Experiment [1] can be described thus: qHTS assay to identify small molecule antagonists of the estrogen related receptor (ERR) signaling pathway from Tox21 library - cell viability counter screen (AID 1224834). Note: nearly all actives have a fitted effect of over 30% in size. The essentials:
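Multiplexed viability counter screen in ERR cells: 17.5 h compound exposure at 37 C, CellTiter-Fluor added, 30 min at 37 C/5% CO2, fluorescence read.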

Experiment [2] addresses Luciferin 4-monooxygenase (Photinus pyralis) (UniProt P08659). Kind of experiment: qHTS assay to identify small molecule inhibitors of firefly luciferase (AID 1224835). Note: nearly all actives have a fitted effect of over 25% in size. The essentials: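 Biochemical qHTS: compounds run as interplate titrations against purified firefly enzyme, with D-luciferin and ATP each at its KM concentration. Light output recorded by CCD imaging.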
Experiment [3] can be described thus: qHTS assay to identify small molecule agonists of the constitutive androstane receptor (CAR) signaling pathway - cell viability counter screen (AID 1224836). Note: nearly all actives have a fitted effect of over 45% in size. In outline: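 Cells were seeded and incubated 4 hrs. Compounds were added across 15 concentrations together with PK11195 at 0.75 uM final. Plates were incubated 23 hrs at 37 C. CellTiter-Fluor was added and fluorescence measured.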

The nature of experiment [4]: qHTS assay to identify small molecule antagonists of the constitutive androstane receptor (CAR) signaling pathway - cell viability counter screen (AID 1224837). Note: nearly all actives have a fitted effect of over 45% in size. The essentials: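 Read-out: CellTiter-Fluor fluorescence after 23 hr at 37 C/5% CO2. Cells: HepG2 double-stable for hCAR and CYP2B6-2.2kb. Compounds tested at 15 concentrations in the presence of CITCO, final concentration 50 nM.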

Experiment [5] addresses Nuclear receptor subfamily 1 group I member 3 (Homo sapiens) (UniProt Q14994). Kind of experiment: qHTS assay to identify small molecule antagonists of the constitutive androstane receptor (CAR) signaling pathway (AID 1224838).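 Note: HepG2 cells stably expressing hCAR with CYP2B6 luciferase reporter stimulated by CITCO; nearly all actives have a fitted effect of over 40% in size.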 The essentials: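 Read-out: ONE-Glo luciferase luminescence after 30 min at room temperature. HepG2-CYP2B6-hCAR double-stable cells, compounds in 15-point titration plus 50 nM CITCO final, 24 h at 37 C/5% CO2.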

For experiment [6] the target is unchanged. Kind of experiment: qHTS assay to identify small molecule agonists of the constitutive androstane receptor (CAR) signaling pathway (AID 1224839).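 For activation: HepG2 cells stably carrying human CAR and a CYP2B6 luciferase reporter.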 Note: nearly all actives have a fitted effect of over 15% in size. Note: potency is the fitted concentration of half-maximal effect. In outline:
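Cells were plated and incubated 4 hrs, then dosed with compounds at 15 concentrations. PK11195 was added to 0.75 uM final. After 24 hrs at 37 C, luciferase luminescence was measured.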

In experiment [7] the target is Thyrotropin receptor (Homo sapiens) (UniProt P16473). Kind of experiment: qHTS assay to identify small molecule agonists of the thyroid stimulating hormone receptor (TSHR) signaling pathway (AID 1224843; calls by dose curve; note: nearly all actives have a fitted effect of over 45% in size). In outline: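 HEK293/TSHR, 800 cells/well; cpd 30 min RT; add cAMP-d2 + anti-cAMP-cryptate, 1 h RT; fluorescence read on plate reader. 15-pt titration, n=3.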
Chain of Thyrotropin receptor (Homo sapiens) (P16473 whole entry, looked up): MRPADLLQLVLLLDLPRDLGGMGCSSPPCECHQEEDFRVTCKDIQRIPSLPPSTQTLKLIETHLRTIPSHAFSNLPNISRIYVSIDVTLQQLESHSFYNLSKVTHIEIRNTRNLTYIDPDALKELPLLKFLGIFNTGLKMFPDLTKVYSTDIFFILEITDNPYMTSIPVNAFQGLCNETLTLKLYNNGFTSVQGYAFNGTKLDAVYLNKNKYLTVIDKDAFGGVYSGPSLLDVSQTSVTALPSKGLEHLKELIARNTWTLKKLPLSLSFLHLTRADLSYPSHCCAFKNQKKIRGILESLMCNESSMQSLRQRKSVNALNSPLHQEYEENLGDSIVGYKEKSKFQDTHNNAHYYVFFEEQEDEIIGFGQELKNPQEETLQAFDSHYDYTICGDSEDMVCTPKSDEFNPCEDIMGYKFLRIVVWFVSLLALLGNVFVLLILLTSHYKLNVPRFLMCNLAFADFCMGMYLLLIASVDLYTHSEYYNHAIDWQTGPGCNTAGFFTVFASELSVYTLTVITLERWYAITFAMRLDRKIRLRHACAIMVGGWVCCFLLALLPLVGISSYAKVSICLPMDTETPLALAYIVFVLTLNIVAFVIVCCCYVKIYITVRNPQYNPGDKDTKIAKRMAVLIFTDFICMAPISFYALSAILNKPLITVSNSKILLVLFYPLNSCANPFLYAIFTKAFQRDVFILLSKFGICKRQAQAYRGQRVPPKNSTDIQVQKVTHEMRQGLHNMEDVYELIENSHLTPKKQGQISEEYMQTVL
The nature of experiment [8]: qHTS assay to identify small molecule agonists of the hypoxia (HIF-1) signaling pathway - cell viability counter screen (AID 1224844; calls by dose curve; note: nearly all actives have a fitted effect of over 50% in size). In outline: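 CellTiter-Glo luminescence read-out, 30 min RT, taken in the same wells as the beta-lactamase HRE reporter assay; HRE-bla ME-180 cells, 0.5% dialyzed FBS, 17 hr compound treatment at 37C, 5% CO2.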
The nature of experiment [9]: qHTS assay to identify small molecule agonists of H2AX (AID 1224845; active = well fitted activation curve with a large enough effect in the signal ratio in the repeat runs, not every such curve was filed as active; the % refers to the signal ratio). The essentials:
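Wild-type CHO-K1 cells, plated overnight, exposed 3hr at 37C to 15 concentrations (0.76% DMSO final). Lysed, then HTRF anti-pH2AX (S139) cryptate and anti-H2AX-d2 antibodies, 24 hr room temperature; 665/620 nm emission read.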

The nature of experiment [10]: qHTS assay to identify small molecule agonists of the hypoxia (HIF-1) signaling pathway (AID 1224846; active = well fitted activation curve with a large enough effect in the signal ratio in the repeat runs, not every such curve was filed as active; the % refers to the signal ratio). The essentials:
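Beta-lactamase FRET read-out (CCF4-AM substrate) from ME-180 cells carrying an HRE-driven bla reporter, after 17 hrs compound exposure at 37C/5% CO2. Cells were seeded at 2,000 per well in 0.5% dialyzed FBS medium and preincubated 5 hrs.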

The nature of experiment [11]: qHTS assay to identify small molecule agonists of H2AX - cell viability counter screen (AID 1224847; calls by dose curve; note: top concentration of the series differs between compounds; nearly all actives have a fitted effect of over 30% in size). The essentials: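 Cytotoxicity counter screen in wild-type CHO-K1 cells: a 3 hr compound treatment at 37C across 15 concentrations, followed by CellTiter-Glo luminescence to gauge viable cells.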
A short description of experiment [12]: qHTS RealTime-Glo MT Cell Viability Assay in HepG2 cells - 24 hour (AID 1224867). Note: nearly all actives have a fitted effect of over 50% in size. In outline: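 HepG2 suspension premixed with RealTime-Glo reagents is plated at 600 cells per well and left 5 h at 37 C/5% CO2. Compounds in DMSO then go in, and bioluminescence reflecting viable cell number is recorded over 40 h.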
Experiment [13] is described as follows: qHTS RealTime-Glo MT Cell Viability Assay in HEK293 cells - 32 hour (AID 1224868). Note: top concentration of the series differs between compounds; nearly all actives have a fitted effect of over 50% in size. The essentials:
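Reads taken at 0, 8, 16, 24, 32 and 40 h from the same wells. HEK293 cells (600/well) carried RealTime-Glo reagents from seeding, with compound added after a 5 h settle at 37 C.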

Experiment [14] in a line: A CellTox Green Cytotoxicity Assay to monitor cytotoxicity in HEK293 cells - 0 hour (AID 1224869). Note: nearly all actives have a fitted effect of over 50% in size. The essentials: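 Read-out: fluorescence of a cell-impermeant cyanine dye staining DNA of dead cells, proportional to cytotoxicity. HEK293, 600 cells/well with reagent, compound (23 nL DMSO) added after 5 h; reads at 0, 8, 16, 24, 32, 40 h.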
Experiment [15] can be described thus: qHTS RealTime-Glo MT Cell Viability Assay in HepG2 cells - 40 hour (AID 1224870). Note: nearly all actives have a fitted effect of over 50% in size. In outline: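 HepG2 cells (600/well) mixed with RealTime-Glo MT reagent, settled 5 h at 37 C/5% CO2 before compound addition. Nonlytic NanoLuc luminescence from viable-cell prosubstrate reduction read repeatedly during 40 h treatment at 37 C.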
Experiment [16] is described as follows: qHTS assay to identify small molecule antagonists of the estrogen related receptor signaling pathway with the pleiotropic PPARgamma coactivator (PGC) from Tox21 10K library (AID 1224841; call rule not given here). In outline: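 Luminescence read-out (One-Glo luciferase reagent, 30 min at room temperature) from PGC/ERR cells exposed to DMSO-dissolved test compounds for 18 h at 37 C; cells, 2,000 per well, had been preincubated 6 h before compound transfer.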

Experiment [17] can be described thus: qHTS assay to identify small molecule agonists of the estrogen related receptor signaling pathway with the pleiotropic PPARgamma coactivator (PGC) from Tox21 10K library (AID 1224842). Note: nearly all actives have a fitted effect of over 15% in size. The essentials:
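PGC/ERR reporter cell line, 2,000 cells per well, incubated 6 h at 37 C before 23 nL compound in DMSO was added. After 18 h at 37 C, One-Glo luminescence read following 30 min at room temperature.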

A short description of experiment [18]: qHTS assay to identify small molecule antagonists of the estrogen related receptor (ERR) signaling pathway from Tox21 library (AID 1224848). Note: nearly all actives have a fitted effect of over 50% in size. In outline:
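Compounds dissolved in DMSO are pin-transferred onto ERR reporter cells (2,000 per well) that have settled for 6 h at 37 C. Plates then incubate 18 h at 37 C before ONE-Glo luciferase reagent and a luminescence read 30 min later.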

Experiment [19] is described as follows: qHTS assay to identify small molecule agonists of the estrogen related receptor (ERR) signaling pathway from Tox21 library (AID 1224849; calls by dose curve; note: nearly all actives have a fitted effect of over 15% in size). The settings on record: ERR reporter cell line, ONE-Glo luciferase, 18 h. The essentials:
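Luminescence readout (ONE-Glo, 30 min RT) after 18 h compound exposure at 37 C of NTP-supplied ERR reporter cells; cells were plated 6 h before compound addition by pin tool.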

The nature of experiment [20]: qHTS assay to identify small molecule antagonists of the estrogen related receptor signaling pathway with the pleiotropic PPARgamma coactivator (PGC) from Tox21 10K library - cell viability counter screen (AID 1224840; active = well fitted cell-killing curve with a large enough effect in the repeat runs, not every such curve was filed as active; note: nearly all actives have a fitted effect of over 40% in size). The essentials: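 Fluorescence read-out of CellTiter-Fluor viability reagent, added after cells had been exposed to compound in DMSO for 17.5 h at 37 C; 30 min development at 37 C/5% CO2. Cells: PGC/ERR line, 2,000/well.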

SMILES strings stand for the structures. Several values for one entry are separate records, joined by “and”; a condition that tells them apart may be missing. Equal entries are not always repeated. Inconclusive results are not listed. A structure can be active in one record and inactive in another. Activity calls are given as the source filed them. Unless noted, calls come from the whole dose curve; as a rule, active = well fitted curve in the direction sought with a large enough effect in the repeat runs; inconclusive = weak or mixed curves; inactive = no such curve, though single readings can be large; an effect the other way counts as inactive or inconclusive.
% is set by controls: 0 for no effect and ±100 for the full control effect.

Chain of Nuclear receptor subfamily 1 group I member 3 (Homo sapiens) (Q14994 whole entry, looked up): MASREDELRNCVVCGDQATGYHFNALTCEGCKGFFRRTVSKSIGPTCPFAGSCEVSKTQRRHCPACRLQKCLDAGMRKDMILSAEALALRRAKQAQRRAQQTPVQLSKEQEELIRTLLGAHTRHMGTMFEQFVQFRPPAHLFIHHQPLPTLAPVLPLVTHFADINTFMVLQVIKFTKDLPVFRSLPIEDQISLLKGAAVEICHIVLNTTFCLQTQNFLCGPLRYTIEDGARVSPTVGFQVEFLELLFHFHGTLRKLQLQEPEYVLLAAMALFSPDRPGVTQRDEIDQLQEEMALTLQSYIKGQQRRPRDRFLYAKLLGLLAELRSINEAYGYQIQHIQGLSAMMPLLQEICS
Chain of Luciferin 4-monooxygenase (Photinus pyralis) (P08659 whole entry, looked up): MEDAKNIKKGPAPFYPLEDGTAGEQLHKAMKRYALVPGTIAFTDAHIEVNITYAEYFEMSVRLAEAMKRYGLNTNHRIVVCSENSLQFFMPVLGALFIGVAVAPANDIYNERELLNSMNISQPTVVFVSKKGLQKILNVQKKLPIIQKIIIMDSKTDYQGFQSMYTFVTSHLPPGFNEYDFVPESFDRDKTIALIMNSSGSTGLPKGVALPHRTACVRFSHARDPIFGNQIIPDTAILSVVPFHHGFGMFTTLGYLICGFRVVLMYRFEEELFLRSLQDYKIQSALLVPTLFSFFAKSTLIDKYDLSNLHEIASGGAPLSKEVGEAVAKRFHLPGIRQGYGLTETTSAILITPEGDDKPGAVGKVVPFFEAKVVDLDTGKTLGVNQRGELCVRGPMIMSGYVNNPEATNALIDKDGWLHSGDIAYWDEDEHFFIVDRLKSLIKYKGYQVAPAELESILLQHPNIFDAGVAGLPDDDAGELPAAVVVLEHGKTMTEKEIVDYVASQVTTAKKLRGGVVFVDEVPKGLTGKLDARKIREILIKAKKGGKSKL

As to `CCc1cccc(O)c1`, the Potency result in [1], in experiment [2], in [3], in [4], in experiment [5] and in experiment [6] was “inactive” throughout. Moreover, the Potency result in [7], in experiment [8], in experiment [9], in experiment [11], in experiment [12] and in experiment [13] was “inactive” each time. The Potency entry in experiment [14] and in [15] was “inactive” throughout. For the same compound, the compound was called inactive in experiment [10].

Regarding `CC(=O)Nc1ccc(CC(=O)O)cc1`, the Potency result in experiment [1], in [2], in experiment [3], in experiment [4], in experiment [5] and in experiment [6] was “inactive” throughout. Also, the Potency entry in [16], in [17], in experiment [7], in experiment [8], in [9] and in [11] was “inactive” each time. The Potency entry in experiment [18], in experiment [12], in [13], in experiment [14] and in [15] was “inactive” throughout. Moreover, the outcome in experiment [10] was inactive. Moreover, the activity change, positive = activation in experiment [19] (at 42.5 µM (top of the series)) was -1.58% (inactive); in [19] (at 92.4 µM (top of the series)), 9.59% (inactive).

On to `CC(=O)OCCC(C)C`, for which the Potency result in experiment [1], in [2], in experiment [3], in experiment [4], in experiment [5] and in experiment [6] was “inactive” in each case. The Potency entry in experiment [16], in experiment [17], in experiment [8], in experiment [9], in experiment [11] and in experiment [18] was “inactive” each time. The Potency entry in [12], in [13], in experiment [14] and in experiment [15] was “inactive” each time. Also, the result in experiment [10] was inactive. Further, the activity change, positive = activation in experiment [19] (at 92.4 µM (top of the series)) is 1.01% (inactive) and 5.99% (inactive).

For the compound `C=CC(=O)NCOCCCC`, the Potency entry in experiment [1], in experiment [2], in experiment [3], in experiment [4], in experiment [5] and in [6] was “inactive” in each case. For the same compound, the Potency result in [8], in [9], in experiment [11], in experiment [12], in experiment [13] and in experiment [14] was “inactive” throughout. Further, in experiment [15], the Potency entry is “inactive”. In addition, the call in [10] was inactive.

Regarding `N[C@@H](Cc1cc(I)c(Oc2ccc(O)c(I)c2)c(I)c1)C(=O)O`, the Potency result in experiment [1], in [2], in experiment [3], in experiment [4], in [7] and in experiment [8] was “inactive” each time. Besides, the Potency result in experiment [11], in experiment [12], in [13], in experiment [14] and in [15] was “inactive” throughout. The Potency result in experiment [6] was “inactive and 56.7 µM (active)”. Moreover, the result in experiment [10] was inactive.

Turning to `CN1Cc2c(N)cccc2C(c2ccccc2)C1` (stereo unspecified), the Potency entry in experiment [1], in experiment [2], in experiment [3], in [4], in [5] and in [6] was “inactive” throughout. The Potency result in [7], in [8], in [9], in [11], in [12] and in experiment [13] was “inactive” throughout. Besides, the Potency result in experiment [14] and in experiment [15] was “inactive” throughout.

Take `CC(C)(C)NC[C@H](O)COc1nsnc1N1CCOCC1`: the Potency result in experiment [1], in [2], in experiment [3], in [4], in [5] and in [6] was “inactive” throughout. The Potency result in experiment [8], in experiment [9], in experiment [11], in [12], in experiment [13] and in experiment [14] was “inactive” in each case. Also, the Potency result in experiment [15] is “inactive”.

On to `OC[C@H]1O[C@@H](Oc2ccc(O)cc2)[C@H](O)[C@@H](O)[C@@H]1O`, for which the Potency result in experiment [1], in experiment [2], in experiment [3], in [4], in experiment [20] and in [16] was “inactive” throughout. Moreover, the Potency result in experiment [17], in [7], in [8], in [9], in [11] and in experiment [18] was “inactive” throughout. Besides, the Potency entry in [12], in experiment [13], in experiment [14] and in experiment [15] was “inactive” each time. Besides, the result in [10] was inactive. The activity change, positive = activation in experiment [19] (at 42.5 µM (top of the series)) is 7.9% (inactive); in experiment [19] (at 92.4 µM (top of the series)) it was 7.42% (inactive).
